The source of these data is ChEMBL document CHEMBL4513216, “Probing the Open Global Health Chemical Diversity Library for Multistage-Active Starting Points for Next-Generation Antimalarials” (ACS Infect Dis, 2020).

In all, about 69,000 compounds went through this assay and about 8,600 (12%) showed an effect of 50% or more. This excerpt belongs to a sample that is enriched for strong results.

The assay concerns Plasmodium berghei. Kind of assay: Screen against P. berghei liver stage (PbLuc), transformed with Luciferase, at 10uM. The assay is classed as functional, HepG2. The settings on record: tested at 10 uM.
Turning to `CNc1cncc(C2CCCN2Cc2ccccn2)n1` (centres undefined), the INHIBITION turned out to be 35.8%.

`Cc1ccccc1C(C)NC(=O)CSCC#N` (centres undefined): the INHIBITION is 31.9%.

Take `O=C(NCC1(N2CCOCC2)CCSC1)Nc1ccc(F)cc1` (centres undefined): the INHIBITION came to 23.5%.

With `CC(C)N1CC[C@@H]2[C@H](COCC3CC3)CN(C)C(=O)[C@@H]2CC1`, the INHIBITION is recorded as 10.5%.

On to `CSc1nccc(N2CCC3(CCCN(CCc4ccccc4)C3)C2)n1` (centres undefined), for which the INHIBITION is given as 85.2%.

With `CN1C(=O)CC(c2ccncc2)C12CCN(c1ncccn1)CC2` (centres undefined), the INHIBITION is recorded as 29.4%.

Consider `COCC1CN(Cc2cccc(C#N)c2)Cc2nccn2C1` (centres undefined), for which the INHIBITION amounted to 25.1%.

Regarding `Cc1nnc([C@@H]2CC[C@@H]3[C@@H](CCN3C3CCC3)O2)o1`, the INHIBITION is 23.3%.

In the case of `O=C(Cn1cc(Cl)cn1)N1CCCC(c2ccn[nH]2)C1` (centres undefined), the INHIBITION is 28%.

In the case of `CN1CCCC1c1nnc2n1CCN(S(=O)(=O)c1ccccc1Cl)CC2` (centres undefined), the INHIBITION stood at -12.252%.

In the case of `CC(C)c1cc(C(=O)N2C[C@@H]3CC[C@H]2CN(Cc2cccnc2)C3)no1`, the INHIBITION was 2.02%.

Regarding `O=C(O)c1cc(C=Cc2ccccc2)ncn1`, the INHIBITION is on record as -20.2%.

Regarding `CN(C)c1ccc(C(=O)NCCCc2ccccn2)cn1`, the INHIBITION is given as 62.8%.

For `Cc1cnn(CC(C)Nc2nc(C)cc(N(C)C)n2)c1` (centres undefined), the INHIBITION is 15.6%.

Turning to `CCc1cccc(NC(=O)CCN2CC=C(c3cnn(C)c3)CC2)c1`, the INHIBITION stood at 0.348%.

Regarding `CN(Cc1cn2ccccc2c1C#N)C1CCCN(c2cccnn2)C1` (centres undefined), the INHIBITION amounted to 59.4%.

In the case of `Cc1nc(N2CCN(C)CC2)ncc1C(=O)N1C[C@@H](C)[C@@](C)(O)C1`, the INHIBITION was 34.9%.

`Cc1cnn(CC2CCCCN2Cc2nc(N)c3ccccc3n2)c1` (centres undefined): the INHIBITION amounted to 58.2%.

With `CC1CCN(c2nc3c(cnn3-c3ccccc3)c(=O)[nH]2)CC1`, the INHIBITION was determined as 89.6%.

For `CC1CCN(c2nccn3c(=O)[nH]nc23)CC1`, the INHIBITION was 16.8%.

Take `CCc1nn(C)c2[nH]nc(NC(=O)c3cccnc3NC(C)C)c12`: the INHIBITION was 36.3%.

As to `O=C1CC(N(C(=O)CCc2c[nH]c3ccccc23)C2CC2)C(=O)N1` (centres undefined), the INHIBITION turned out to be 41.8%.

As to `CN1CCN(C(=O)Cc2ccc(S(=O)(=O)C(F)F)cc2)CC1`, the INHIBITION was found to be 39.6%.

For the compound `Cc1[nH]c2ccc(CNC(=O)c3ccc(CN4CCCC4)o3)cc2c1C`, the INHIBITION is listed as 40.3%.

On to `COCc1cc(NCCc2ccc(S(N)(=O)=O)cc2)n2nccc2n1`, for which the INHIBITION is 26.6%.

In the case of `COCC(=O)N1CCN(C(=O)NC(C)C)CC2(CC(=O)N(C)C2)C1` (centres undefined), the INHIBITION is listed as 45.2%.

Regarding `O=S(=O)(c1cccc(F)c1)N1C[C@H]2CC[C@@H](C1)N(Cc1ccccc1)C2`, the INHIBITION came to 63.6%.

In the case of `COCC(=O)N1CC[C@@H](N2CCN(C)CC2)[C@@H]1Cc1ccccc1`, the INHIBITION is listed as 41.6%.

For `CC(=O)NCC1CCC2(CCN(c3nccc(C4CCCC4)n3)CC2)O1` (centres undefined), the INHIBITION was 42.1%.

As to `COCCN1CCCC(c2nccnc2-c2cccc(Cl)c2)C1` (centres undefined), the INHIBITION is listed as 12.75%.

For the compound `COCC(=O)N1C[C@H]2CN(Cc3cccc(F)c3)C(=O)[C@H]2C1`, the INHIBITION is 50.9%.

`COc1ccc(C(C)NCCC(N)=O)cc1F` (centres undefined): the INHIBITION amounted to 49.4%.

For `Cc1ccc(CN2CCc3ncnc(-c4ccc(F)cc4)c3CC2)o1`, the INHIBITION is 13.7%.

In the case of `COCCN1CCN(Cc2csc(-c3cnn(C)c3)n2)CC1`, the INHIBITION was 7.75%.

Take `CN(c1ccc(-c2nc(C3CC3)no2)cn1)C1CCOCC1`: the INHIBITION stood at -99.6%.

For the compound `COc1ccc(CN2C[C@H]3CCC[C@@H](CN(C)C4CC4)[C@H]3C2)cn1`, the INHIBITION is recorded as -15.3%.

As for `COc1cc(C(=O)NS(=O)(=O)c2cc(Cl)sc2Cl)ccc1OC(F)F`, the INHIBITION is given as 93.6%.

For the compound `Cc1cnc(C(=O)N2CCN(c3ncc4c(n3)CCOC4)CC2)cn1`, the INHIBITION turned out to be 27.4%.

Turning to `Cc1nc(C)n(C2CCCN(C(=O)c3ccc(OC(C)C)nc3)C2)n1` (centres undefined), the INHIBITION came out at 5.907%.

Take `Cc1nc2cc(=O)[nH]n2c(C)c1CC(=O)NCc1ccoc1`: the INHIBITION was 15.465%.

On to `Cc1nc(-c2cn(CCN)nn2)n(-c2ccc3c(c2)CCC3)n1`, for which the INHIBITION is given as 56.5%.

On to `CCN(CC)C(=O)CSc1sc2c(O)cc(=O)[nH]c2c1C(N)=O`, for which the INHIBITION is 4.07%.

`CC(C)Oc1ccccc1C1CC(=O)Nc2nc(N3CCOCC3)sc21` (centres undefined): the INHIBITION was -41.2%.

For the compound `c1cnnc(N2CCCC(NCc3cccc4c3OCCCO4)C2)c1` (centres undefined), the INHIBITION is 11.9%.

On to `CCn1c(=O)[nH]c2cn(-c3cccc(Cl)c3)c(=O)n21`, for which the INHIBITION is on record as -35.5%.

With `COC(=O)c1ccc(N2CCN(CCS(C)(=O)=O)C(C)C2)cc1` (centres undefined), the INHIBITION stood at 0.411%.

In the case of `CCOCCCNC(=O)Nc1ccc(F)c(C(N)=O)c1`, the INHIBITION came to 7.67%.

For the compound `Cn1nc(CN2CCCCC2)c2c1CN(C(=O)c1cccc(C#N)c1)C2`, the INHIBITION was 46.3%.

Consider `CCN(CC)S(=O)(=O)NCC(O)c1c(Cl)cccc1Cl` (centres undefined), for which the INHIBITION stood at -20%.

For `CC(C)NC(=O)NC[C@H]1OC[C@@H](NCc2ccc(S(C)(=O)=O)cc2)[C@@H]1O`, the INHIBITION was 49.5%.

For the compound `O=C(c1ccc[nH]1)N1CCc2c(COCC3CC3)cncc2C1`, the INHIBITION stood at 14.8%.

For `CCCS(=O)(=O)N1CCc2c(COCC)cncc2C1`, the INHIBITION was 33%.

With `N[C@@H]1c2ccccc2C2(CCN(c3cc(C(F)(F)F)ccn3)CC2)[C@H]1O`, the INHIBITION is 58.8%.

On to `O=C(NCc1cccs1)[C@H]1CO[C@H]2CCN(C3CCCC3)C[C@H]2C1`, for which the INHIBITION is 17.7%.

With `C[C@@H]1C[C@H]2CN(S(=O)(=O)c3ccc(F)cc3)C[C@H]2O1`, the INHIBITION is 24.8%.

With `CC(C)N1CCN(C(=O)c2[nH]nnc2Nc2ccccc2F)CC1`, the INHIBITION is 4.35%.

As for `Cn1cc(C2CC(=O)NC23CCN(CC2CC2)CC3)cn1` (centres undefined), the INHIBITION was 48.7%.

As to `COC[C@@H]1CCC[C@@]12CN(C(=O)N1CCCC1)CCO2`, the INHIBITION was 52.1%.

For `Cn1cc(CN2CCCC23CCN(c2nc4ccccc4s2)CC3)cn1`, the INHIBITION was found to be 47%.

With `Cc1cc(NC(=O)NC2CCN(C(C)C)CC2)c2ncccc2c1`, the INHIBITION was 70.5%.

Regarding `Cc1nc[nH]c1CN1CCCN(c2nc3ccccc3s2)CC1`, the INHIBITION was 76.6%.

On to `CCN(CC)C(=O)CSc1nc2cc(C)nc-2c(O)n1CC`, for which the INHIBITION came out at 42.4%.

As to `CCc1ccccc1CNC(=O)CCc1cnn(C)c1`, the INHIBITION was 16.6%.

As to `C=c1ncsc1=C1NN=C(C2CCCN2C(=O)Cn2cccn2)O1` (centres undefined), the INHIBITION is reported as 19.24%.

As to `O=C(CC1CC1)N1CCC2(CCCN(CCOc3ccccc3)C2)C1` (centres undefined), the INHIBITION was 27.2%.

Regarding `O=C(N1CCOCC1)N1CCc2[nH]nc(COc3cccc(Cl)c3)c2C1`, the INHIBITION came to 67.5%.

Consider `COc1c(C)cnc(CN2CCOC(CNc3cccnn3)C2)c1C` (centres undefined), for which the INHIBITION is on record as 9.54%.

In the case of `CCc1c(C)n(C)c2nc3ccccc3n2c1=O`, the INHIBITION worked out at -13.8%.

With `O=C(Nc1ccc(Cl)cn1)C1CCCN(CCc2ccncc2)C1` (centres undefined), the INHIBITION amounted to 74.4%.

`CCN(CC1CCCCO1)C(=O)CCNC(=O)c1ccccc1F` (centres undefined): the INHIBITION is reported as 28.5%.

On to `COc1cc(F)ccc1NC(=O)NC(C)C(=O)NC(C)(C)C` (centres undefined), for which the INHIBITION amounted to 50.1%.

Turning to `CN(Cc1cc2n(n1)CCCN(C(=O)N1CCCC1)C2)Cc1nccs1`, the INHIBITION is on record as 38.5%.

For `CCOC(=O)N1[C@@H](c2ccco2)[C@@H](C(=O)O)C[C@]12CCCCNC2=O`, the INHIBITION is reported as -8.8%.

Consider `Cc1nnc(N2C[C@H](OCCCn3cccn3)[C@H]3OCCC[C@H]32)s1`, for which the INHIBITION is 43.9%.
